Screens from PubChem BioAssay.
A selection: hits, their analogues and other compounds. The true share with any hit is near 13%.
USP10 inh: inhibitors of human USP10 deubiquitinase; Q14694; purified USP10, Ub-rhodamine fluorescence, 60 min; inhibition, % at 20 µM; 47,000 compounds, 1.1% hits
USP17 inh: inhibitors of human USP17 deubiquitinase | purified USP17, Ub-rhodamine cleavage fluorescence, 3 h | 47,000 compounds, 6.5% hits | inhibition, % at 50 µM | A8MUK1
Target sequence (A8MUK1 whole entry, looked up): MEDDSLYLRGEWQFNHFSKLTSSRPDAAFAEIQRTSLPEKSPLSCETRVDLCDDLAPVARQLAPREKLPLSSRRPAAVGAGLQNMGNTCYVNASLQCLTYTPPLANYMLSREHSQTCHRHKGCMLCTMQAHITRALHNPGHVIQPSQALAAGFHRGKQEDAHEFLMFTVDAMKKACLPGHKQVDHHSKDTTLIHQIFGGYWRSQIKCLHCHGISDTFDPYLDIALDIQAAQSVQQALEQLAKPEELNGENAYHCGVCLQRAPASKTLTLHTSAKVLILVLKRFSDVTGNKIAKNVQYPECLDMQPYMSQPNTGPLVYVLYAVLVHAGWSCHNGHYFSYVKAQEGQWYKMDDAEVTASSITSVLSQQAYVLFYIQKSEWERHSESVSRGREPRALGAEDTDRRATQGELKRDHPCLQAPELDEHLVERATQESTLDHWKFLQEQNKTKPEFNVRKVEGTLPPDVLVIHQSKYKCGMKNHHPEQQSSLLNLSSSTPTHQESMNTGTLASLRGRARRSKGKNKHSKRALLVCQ
USP28 inh: human USP28 deubiquitinase inhibition; AID 1645857; inhibition, % at 25 µM; purified USP28, Ub-rhodamine cleavage fluorescence, 30 min; 47,000 compounds, 3% hits; Q96RU2
USP8 block: blocks human USP8 ubiquitin-rhodamine cleavage; purified USP8, Ub-rhodamine cleavage fluorescence, 30 min; inhibition, % at 20 µM; 47,000 compounds, 4.2% hits
USP30 inh: blocks human USP30 ubiquitin-rhodamine cleavage; inhibition, % at 25 µM; purified USP30, Ub-rhodamine cleavage fluorescence; 47,000 compounds, 5.3% hits; AID 1645860; Q70CQ3
* = called active by the depositor; · = no result given. No stated cut-off is given here; in the data, active means inhibition above about 30%; inactive means the rest.

SMILES | USP10 inh | USP17 inh | USP28 inh | USP8 block | USP30 inh
Cc1nc(C(C)C)ncc1C(=O)NCc1ccc2c(c1)OCO2 | -2 | -16 | -18 | -69 | -20
O=C(O)CC(CC(=O)Nc1ccc(Br)cc1)c1c(Cl)cccc1Cl (stereo not drawn) | 1 | 6 | · | 2 | ·
Cc1nc(SCc2ccc(Cl)cc2Cl)c2oc3ccccc3c2n1 | 0 | 18 | 10 | 22 | 25
O=C(O)c1ccccc1C(=O)Nc1ccc(SC(C(=O)Nc2ccccc2)c2ccccc2)cc1 (stereo not drawn) | 17 | 63* | 19 | 5 | 13
Cc1ccc(NC(=O)Cc2nnc3c(-c4nc(C5CC5)no4)cccn23)c(C)c1 | 8 | 5 | -8 | 65* | 4
Cc1ccccc1-c1noc(-c2ccccc2OCC(=O)NC(C)C)n1 | 6 | 62* | 14 | 13 | 49*
Cc1nc(C2CCN(Cc3ncc[nH]3)CC2)nc2c1CCC(=O)N2Cc1cccc(F)c1 | -2 | -5 | 0 | -3 | -5
Cc1ccc(S(=O)(=O)NC(=O)c2cn(-c3ccccc3)nc2C(F)(F)F)cc1 | 6 | · | 20 | 0 | 30
CC(Sc1nnc(-c2c[nH]c3ccccc23)n1C1CC1)C(=O)NC1CC1 (stereo not drawn) | 1 | · | -9 | 0 | -23
Cc1cccc(NC(=O)C(=O)NCC(c2cccnc2)N2CCc3ccccc3C2)c1 (stereo not drawn) | -5 | 25 | 7 | 61* | -18
O=C(c1ccccn1)N1CCC2(CC1)CC1(CO2)Nc2ccccc2-n2cccc21 (stereo not drawn) | -7 | 46* | -19 | 77* | -144
CN(c1cccc(Cl)c1)S(=O)(=O)c1cccc(C(=O)OCC(=O)N(Cc2ccccc2)C(C)(C)C)c1 | 2 | 0 | 5 | 2 | 6
CCN(CCO)c1ncnc2c1sc1nc(-c3ccccc3)c3c(c12)CCC3 | -5 | 33* | 4 | -9 | -69
Cn1cc(S(=O)(=O)N2CCCC2)cc1C(=O)Nc1ccccc1F | 0 | 5 | 10 | 21 | 17
CC(NC(=O)COc1ccc2oc3ccccc3c2c1)c1ccccc1 (stereo not drawn) | 4 | 42* | -1 | 0 | 22
COc1ccc(C2=NS(=O)(=O)N(C)C(C(=O)NCc3ccc(F)cc3)=C2)cc1 | 5 | 4 | 0 | -8 | 7
C[C@H](NC(=O)N1CCn2c1nc1ccccc12)C(=O)NCc1ccc(F)cc1 | -4 | 34* | 3 | -1 | 41*
O=S(=O)(c1ccccc1)N1CCn2cccc2C1c1ccc(F)cc1 (stereo not drawn) | -3 | -39 | -22 | -88 | -52
Cn1c(C(=O)N2CCN3C(=O)N(Cc4ccccn4)C(=O)C3(C)CC2)cc2ccccc21 (stereo not drawn) | 0 | 0 | 4 | 12 | 13
O=C(NC1=NCCS1)c1cnn(Cc2ccccc2)c1 | 2 | 2 | -7 | 0 | 0
Cc1cc(C)cc(NC(=O)N2CCC(c3nnc(-c4ccccc4)o3)CC2)c1 | 4 | 14 | 14 | 13 | 35*
COc1cc(O)c2c(O)c3c(cc2c1)C[C@@]1(O)CC(=O)C(C(N)=O)=C(O)[C@@]1(O)C3=O | 11 | 30* | 41* | -9 | -120
CCOc1ccc(-c2nnn(CC(=O)N3CCCCC3)n2)cc1 | 0 | 13 | 20 | 11 | 20
CCn1c(=O)n(CC(=O)c2ccc(F)cc2)c2c(C(N)=O)nc(-c3ccc(C)o3)nc21 | 2 | 34* | -2 | 0 | -80
CC(C)c1cc(C(=O)N2CCOC(CCc3cc(=O)[nH]cn3)C2)on1 (stereo not drawn) | 2 | 16 | 18 | 6 | 40*
SMILES | USP10 inh | USP17 inh | USP28 inh | USP8 block | USP30 inh
N#Cc1ccc(NC(=O)Nc2ccc(OCc3ccccc3)cc2)cc1 | 7 | 34* | 10 | 22 | 17
O=C(NCCc1ccccc1)N1C[C@H]2C[C@H]3[C@](C1)(CN(Cc1ccncc1)S3(=O)=O)O2 | 1 | -8 | -8 | 1 | 3
Cc1cc(-c2nccn2C)nc(C2CCN(c3ncccn3)CC2)n1 | -2 | -1 | 8 | -5 | 12
CC1CCN(C(=O)CSc2nc(N)c3c4c(sc3n2)CN(C)CC4)CC1 | -13 | -37 | -38 | -6 | -234
O=S(=O)(Nc1ccc(O)cc1)c1ccc2oc3ccc(S(=O)(=O)Nc4ccc(O)cc4)cc3c2c1 | 22 | 54* | 23 | 2 | 34*
COc1ccc(NC(=O)CN2C(=O)c3ccccc3Sc3ccc(C(=O)N4CCCC4)cc32)c(OC)c1 | 12 | 55* | 29 | 8 | 49*
COc1ccc(CN2CCN(C(=O)c3cccc4[nH]ccc34)CC2)cn1 | -6 | -24 | -18 | -5 | -69
O=C(NC(Cc1ccccc1)c1nc2ccccc2[nH]1)c1ccc(-n2cnnn2)cc1 (stereo not drawn) | 1 | 11 | 2 | 43* | 19
O=C(Nc1nc(-c2ccccc2)ns1)c1ccc(F)cc1 | 4 | 0 | 6 | 0 | 3
CCn1c(CNc2ccc(Cl)cc2)nnc1SCC(=O)Nc1ccccc1 | 5 | 0 | 64* | 2 | 9
c1ccc2c(c1)N=C(c1ccc3c(c1)OCO3)CCN2 | -7 | 41* | 13 | 78* | -60
CN1C(=O)c2cccnc2Sc2cc(NC(=O)COc3ccc(Cl)cc3)ccc21 | -2 | -38 | -3 | -17 | -54
CCc1ccc(NC(=O)c2nnn(-c3ccc(C)cc3)c2C)cc1 | 8 | 11 | 10 | 25 | 7
COc1ccc(CCNC(=O)CSc2nnc(CNC(=O)COc3ccc(Cl)cc3)o2)cc1OC | 2 | 46* | 25 | 19 | 34*
COc1ccc(CNC(=O)c2cc(S(=O)(=O)N3CCCC3)c(C)n2C)cc1 | 1 | 0 | -3 | 4 | 2
COc1ccc(-c2cccc([C@H]3C[C@@H](NC(C)=O)[C@@H]4CCC[C@H]4O3)c2)cc1 | -1 | -16 | -18 | -19 | 0
CN1[C@@H](CCC(=O)N2CCC(O)CC2)CNC(=O)[C@@H]2[C@H]1CCN2Cc1cccc(OC(F)(F)F)c1 | -1 | -76 | 3 | 35* | -31
O=C(CCc1nc2sc3c(c2c(=O)[nH]1)CCCCC3)Nc1ccc(F)cc1F | -6 | -173 | -42 | 42* | -263
CC(=O)NS(=O)(=O)c1ccc(NC(=O)/C=C/c2cn(-c3ccccc3)nc2-c2ccccc2)cc1 | 63* | 25 | 25 | 65* | -28
O=c1c2[nH]c3ccc(Cl)cc3c2ncn1CCc1ccccc1 | 4 | 2 | -7 | 13 | -1
C[C@@H](C(=O)Nc1ccc2c(c1)OCO2)n1c(=O)[nH]c2ccccc2c1=O | 9 | 2 | 6 | 85* | 19
Cc1noc(-c2cccn(Cc3noc(-c4ccccc4C)n3)c2=O)n1 | -4 | 6 | 0 | -10 | 1
CCS(=O)(=O)N1Cc2ccccc2CC1C(=O)NCc1ccc2c(c1)OCO2 (stereo not drawn) | 8 | 26 | 7 | 39* | -40
COc1cc(/C=C/C(=O)O)ccc1O | 0 | -2 | -4 | 5 | 7
